The text below walks through data of PubChem BioAssay AID588740 (National Center for Advancing Translational Sciences (NCATS), 2011).

The structures appear in SMILES notation. Calls of active or inactive are those of the source. The rule behind the calls is not given here.

This test in a line: PC3M Cytotoxicity Assay for Compounds that Inhibit the Perinuclear Compartment: SAR. The conditions noted are these: PC3M-GFP viability, ATPLite luminescence, 24 h. From the text:
The perinucleolar compartment (PNC) is a non-membrane-bound nuclear subdomain that is associated with but structurally distinct from the nucleolus. The PNC is a heritable trait, in which the number of PNCs per cell in daughter cells often mimics that of their mother cells. The PNC is heterogeneous in shape, is stable through interphase, disassembles during mitosis, and reassembles in early G1. The PNC is concentrated with newly synthesized RNA polymerase III (pol III) RNAs (MRP RNA, RNAse P H1 RNA, hY RNAs[hY1, 2, 5], Alu RNA, and SRP [7SL] RNA) and RNA binding proteins (nucleolin, PTB, CUG-BP, KSRP, Raver1, Raver2, and Rod). […] Extensive in vitro studies have shown that the PNC is unique to tumor cells and preferentially forms in tumor cells derived from solid tissues. Examination of cancer cell lines from various origins and malignant capacities has shown that PNC prevalence correlates with the malignancy of tumors and has the potential to be developed as a pan-cancer prognostic marker. […] Although the PNC is associated with a DNA locus and a handful of components have been identified, much remains to be investigated regarding the structure and function of the PNC and its mechanistic link to cancer. […]
1. […] Luminescencent signal was detected on a Viewlux CCD based imager (PerkinElmer) with a clear filter and a 30 second integration time. […]
(In ATP-based viability assays light output follows the ATP content of the culture.)
For `N=c1c2c(-c3ccccc3)c(-c3ccccc3)n(Cc3ccccc3)c2ncn1C1CCC(O)CC1` (stereo unspecified), the AC50 (as a rule, the concentration at which the activity in the assay is half-maximal) was 9.96 µM (active).
